# Laboratory results published in ChEMBL document CHEMBL2218924, “A broad activity screen in support of a chemogenomic map for kinase signalling research and drug discovery” (Biochem J, 2013).
# Assays:
# [1] = molecular target: T1, MAP kinase-activated protein kinase 5 (Homo sapiens) (UniProt Q8IW41); conditions: at 1 µM
# T1 sequence (whole entry): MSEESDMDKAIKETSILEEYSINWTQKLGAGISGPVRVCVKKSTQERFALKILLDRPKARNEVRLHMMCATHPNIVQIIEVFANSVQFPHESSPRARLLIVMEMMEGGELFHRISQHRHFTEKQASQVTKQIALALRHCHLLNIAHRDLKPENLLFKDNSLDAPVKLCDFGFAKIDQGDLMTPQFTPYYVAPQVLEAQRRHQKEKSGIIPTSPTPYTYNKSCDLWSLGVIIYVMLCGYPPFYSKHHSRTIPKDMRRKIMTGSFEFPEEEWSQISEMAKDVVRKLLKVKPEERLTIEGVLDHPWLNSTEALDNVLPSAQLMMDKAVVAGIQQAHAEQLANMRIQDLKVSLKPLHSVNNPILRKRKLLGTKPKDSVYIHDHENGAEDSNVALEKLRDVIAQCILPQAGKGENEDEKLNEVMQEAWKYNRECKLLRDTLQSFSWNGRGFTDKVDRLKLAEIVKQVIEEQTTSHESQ
# [2] = molecular target: T1, MAP kinase-activated protein kinase 5 (Homo sapiens); conditions: at 10 µM
# [3] = molecular target: T2, Phosphorylase b kinase gamma catalytic chain, liver/testis isoform (Homo sapiens) (UniProt P15735); conditions: at 1 µM
# T2 sequence (whole entry): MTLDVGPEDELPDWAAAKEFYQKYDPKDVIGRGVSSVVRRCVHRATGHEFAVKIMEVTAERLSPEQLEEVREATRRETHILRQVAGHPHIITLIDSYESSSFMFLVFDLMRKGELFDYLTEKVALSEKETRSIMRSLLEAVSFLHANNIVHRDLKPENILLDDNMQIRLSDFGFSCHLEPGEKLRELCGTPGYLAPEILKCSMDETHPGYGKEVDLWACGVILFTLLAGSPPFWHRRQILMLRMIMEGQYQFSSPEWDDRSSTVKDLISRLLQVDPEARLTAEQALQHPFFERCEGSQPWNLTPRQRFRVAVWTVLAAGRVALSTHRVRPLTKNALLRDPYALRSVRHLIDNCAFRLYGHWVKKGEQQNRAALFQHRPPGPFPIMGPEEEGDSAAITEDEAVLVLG
# [4] = molecular target: T2, Phosphorylase b kinase gamma catalytic chain, liver/testis isoform (Homo sapiens); conditions: at 10 µM
# [5] = molecular target: Serine/threonine-protein kinase pim-1 (Homo sapiens) (UniProt P11309); conditions: at 1 µM
# [6] = molecular target: Serine/threonine-protein kinase PLK1 (Homo sapiens) (UniProt P53350); conditions: at 10 µM
# [7] = molecular target: T3, cGMP-dependent protein kinase 1 (Homo sapiens) (UniProt Q13976); conditions: at 1 µM
# T3 sequence (whole entry): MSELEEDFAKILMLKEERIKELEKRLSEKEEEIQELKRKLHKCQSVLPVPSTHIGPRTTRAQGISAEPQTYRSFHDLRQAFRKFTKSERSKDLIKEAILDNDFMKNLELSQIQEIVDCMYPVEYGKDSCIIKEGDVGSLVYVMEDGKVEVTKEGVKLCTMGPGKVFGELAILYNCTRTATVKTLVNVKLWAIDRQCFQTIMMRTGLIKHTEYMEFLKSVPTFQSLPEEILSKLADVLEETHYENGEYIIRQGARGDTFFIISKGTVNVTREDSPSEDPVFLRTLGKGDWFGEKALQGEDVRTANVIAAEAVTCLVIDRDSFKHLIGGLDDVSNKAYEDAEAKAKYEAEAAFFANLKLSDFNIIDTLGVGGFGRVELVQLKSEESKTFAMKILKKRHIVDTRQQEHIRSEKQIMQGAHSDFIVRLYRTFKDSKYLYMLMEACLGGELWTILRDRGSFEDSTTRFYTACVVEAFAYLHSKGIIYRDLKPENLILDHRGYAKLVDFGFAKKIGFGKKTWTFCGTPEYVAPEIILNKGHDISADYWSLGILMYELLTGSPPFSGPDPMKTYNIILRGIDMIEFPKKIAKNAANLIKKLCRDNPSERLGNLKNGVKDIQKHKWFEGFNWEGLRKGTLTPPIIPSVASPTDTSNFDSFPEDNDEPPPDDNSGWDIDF
# [8] = molecular target: T3, cGMP-dependent protein kinase 1 (Homo sapiens); conditions: at 10 µM
# [9] = molecular target: Serine/threonine-protein kinase N2 (Homo sapiens) (UniProt Q16513); conditions: at 1 µM
# [10] = molecular target: Serine/threonine-protein kinase N2 (Homo sapiens) (UniProt Q16513); conditions: at 10 µM
# [11] = molecular target: Serine/threonine-protein kinase pim-1 (Homo sapiens) (UniProt P11309); conditions: at 10 µM
# [12] = molecular target: Serine/threonine-protein kinase pim-2 (Homo sapiens) (UniProt Q9P1W9); conditions: at 1 µM
# [13] = molecular target: Serine/threonine-protein kinase pim-2 (Homo sapiens) (UniProt Q9P1W9); conditions: at 10 µM
# [14] = molecular target: Serine/threonine-protein kinase pim-3 (Homo sapiens) (UniProt Q86V86); conditions: at 1 µM
# [15] = molecular target: Serine/threonine-protein kinase pim-3 (Homo sapiens) (UniProt Q86V86); conditions: at 10 µM
# [16] = molecular target: Serine/threonine-protein kinase PLK1 (Homo sapiens) (UniProt P53350); conditions: at 1 µM
# [17] = molecular target: Tyrosine-protein kinase FRK (Homo sapiens) (UniProt P42685); conditions: at 1 µM
# [18] = molecular target: Tyrosine-protein kinase FRK (Homo sapiens) (UniProt P42685); conditions: at 10 µM
# Chain of Serine/threonine-protein kinase pim-1 (Homo sapiens) (P11309 whole entry, looked up): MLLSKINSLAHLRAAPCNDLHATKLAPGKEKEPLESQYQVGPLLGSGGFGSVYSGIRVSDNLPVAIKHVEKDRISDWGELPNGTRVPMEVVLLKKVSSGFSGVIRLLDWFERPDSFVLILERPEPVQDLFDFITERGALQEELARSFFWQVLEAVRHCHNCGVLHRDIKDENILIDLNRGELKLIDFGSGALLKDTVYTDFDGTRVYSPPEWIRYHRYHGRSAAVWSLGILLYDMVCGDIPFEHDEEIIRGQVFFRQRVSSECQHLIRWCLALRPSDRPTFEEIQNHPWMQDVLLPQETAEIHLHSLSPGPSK
# Chain of Tyrosine-protein kinase FRK (Homo sapiens) (P42685 whole entry): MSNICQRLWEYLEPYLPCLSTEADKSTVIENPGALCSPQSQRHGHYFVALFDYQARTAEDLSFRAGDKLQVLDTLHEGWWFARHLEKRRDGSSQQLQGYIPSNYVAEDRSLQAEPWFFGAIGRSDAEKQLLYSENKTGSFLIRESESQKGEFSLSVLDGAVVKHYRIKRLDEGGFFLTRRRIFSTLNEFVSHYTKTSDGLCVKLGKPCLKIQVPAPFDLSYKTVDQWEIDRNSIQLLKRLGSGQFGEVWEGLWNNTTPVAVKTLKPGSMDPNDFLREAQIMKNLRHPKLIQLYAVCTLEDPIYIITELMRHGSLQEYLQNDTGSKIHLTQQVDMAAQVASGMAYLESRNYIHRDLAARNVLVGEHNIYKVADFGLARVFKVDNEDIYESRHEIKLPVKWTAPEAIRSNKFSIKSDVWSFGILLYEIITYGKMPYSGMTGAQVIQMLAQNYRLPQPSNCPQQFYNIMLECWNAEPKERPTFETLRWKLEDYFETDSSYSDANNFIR
# Chain of Serine/threonine-protein kinase PLK1 (Homo sapiens) (P53350 whole entry): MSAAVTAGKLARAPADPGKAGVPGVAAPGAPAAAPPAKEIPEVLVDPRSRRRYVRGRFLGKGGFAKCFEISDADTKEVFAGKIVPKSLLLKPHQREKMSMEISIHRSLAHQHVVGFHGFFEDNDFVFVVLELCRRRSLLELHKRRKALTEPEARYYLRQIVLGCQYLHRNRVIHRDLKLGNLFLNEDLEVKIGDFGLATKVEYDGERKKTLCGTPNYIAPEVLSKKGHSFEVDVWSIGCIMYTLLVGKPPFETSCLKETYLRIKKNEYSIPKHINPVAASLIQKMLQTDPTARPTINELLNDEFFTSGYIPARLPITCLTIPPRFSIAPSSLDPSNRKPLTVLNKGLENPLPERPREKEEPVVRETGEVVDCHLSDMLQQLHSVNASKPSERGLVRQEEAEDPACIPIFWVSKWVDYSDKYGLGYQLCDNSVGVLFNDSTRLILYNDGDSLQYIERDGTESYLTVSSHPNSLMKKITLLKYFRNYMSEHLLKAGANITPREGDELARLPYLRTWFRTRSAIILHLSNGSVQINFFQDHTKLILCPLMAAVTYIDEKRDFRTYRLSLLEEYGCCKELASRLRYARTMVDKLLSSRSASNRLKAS
# Chain of Serine/threonine-protein kinase N2 (Homo sapiens) (Q16513 whole entry, looked up): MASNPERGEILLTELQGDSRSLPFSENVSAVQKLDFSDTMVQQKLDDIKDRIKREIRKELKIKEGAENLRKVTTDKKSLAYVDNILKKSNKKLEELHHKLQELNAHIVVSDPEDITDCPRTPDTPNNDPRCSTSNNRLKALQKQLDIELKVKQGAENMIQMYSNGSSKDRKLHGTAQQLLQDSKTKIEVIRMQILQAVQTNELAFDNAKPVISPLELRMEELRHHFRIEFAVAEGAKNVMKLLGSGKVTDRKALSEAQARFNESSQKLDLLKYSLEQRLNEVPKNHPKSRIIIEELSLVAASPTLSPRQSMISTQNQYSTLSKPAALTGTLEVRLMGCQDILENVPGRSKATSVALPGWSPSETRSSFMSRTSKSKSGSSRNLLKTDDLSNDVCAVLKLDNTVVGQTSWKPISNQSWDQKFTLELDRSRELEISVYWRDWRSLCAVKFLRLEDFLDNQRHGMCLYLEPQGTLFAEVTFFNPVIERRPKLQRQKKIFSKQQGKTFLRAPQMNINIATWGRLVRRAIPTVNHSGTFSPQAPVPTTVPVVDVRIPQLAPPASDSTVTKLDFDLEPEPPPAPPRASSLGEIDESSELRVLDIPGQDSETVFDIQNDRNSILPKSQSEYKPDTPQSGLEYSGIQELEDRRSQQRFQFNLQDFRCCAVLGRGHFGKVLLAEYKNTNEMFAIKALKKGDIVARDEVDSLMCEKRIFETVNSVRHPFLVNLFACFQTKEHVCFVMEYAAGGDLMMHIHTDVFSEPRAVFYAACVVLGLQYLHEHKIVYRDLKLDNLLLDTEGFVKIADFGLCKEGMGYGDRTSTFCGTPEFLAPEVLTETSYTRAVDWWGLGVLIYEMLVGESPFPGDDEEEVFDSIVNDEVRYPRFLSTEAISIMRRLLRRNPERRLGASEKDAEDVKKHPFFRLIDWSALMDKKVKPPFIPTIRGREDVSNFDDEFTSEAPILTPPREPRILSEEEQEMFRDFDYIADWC
# Chain of Serine/threonine-protein kinase pim-2 (Homo sapiens) (Q9P1W9 whole entry, looked up): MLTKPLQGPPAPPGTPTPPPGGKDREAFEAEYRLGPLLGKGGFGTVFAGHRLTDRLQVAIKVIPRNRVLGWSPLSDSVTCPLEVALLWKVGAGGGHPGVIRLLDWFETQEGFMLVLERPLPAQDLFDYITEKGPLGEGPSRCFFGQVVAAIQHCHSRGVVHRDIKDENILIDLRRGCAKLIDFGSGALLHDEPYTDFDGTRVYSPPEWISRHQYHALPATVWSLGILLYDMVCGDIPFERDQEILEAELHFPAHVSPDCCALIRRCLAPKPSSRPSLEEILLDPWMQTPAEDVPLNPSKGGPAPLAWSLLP
structure (smiles),measurement,setting,value
CCOC(=O)c1c(C)[nH]c(/C=C2\C(=O)Nc3ccccc32)c1C,residual activity,[1],88%
same,residual activity,[2],81%
same,residual activity,[3],87%
same,residual activity,[4],92%
same,residual activity,[5],72%
same,residual activity,[6],74%
O=C1NC(=O)C(c2cn(CCCO)c3ncccc23)=C1c1cnccn1,residual activity,[7],98%
same,residual activity,[8],74%
same,residual activity,[9],100%
same,residual activity,[10],87%
same,residual activity,[3],97%
same,residual activity,[5],72%
same,residual activity,[11],50%
same,residual activity,[12],49%
same,residual activity,[13],43%
same,residual activity,[14],46%
same,residual activity,[15],16%
same,residual activity,[16],87%
same,residual activity,[6],82%
O=C1Cc2c([nH]c3ccc([N+](=O)[O-])cc23)-c2ccccc2N1,residual activity,[1],80%
same,residual activity,[2],81%
same,residual activity,[17],67%
same,residual activity,[18],46%
same,residual activity,[12],119%
same,residual activity,[13],117%
same,residual activity,[16],105%
same,residual activity,[6],100%
COc1cc2ncnc(Nc3cccc(Cl)c3)c2cc1OC,residual activity,[10],76%
same,residual activity,[17],53%
same,residual activity,[18],6%
same,residual activity,[3],104%
same,residual activity,[4],107%
same,residual activity,[5],62%
same,residual activity,[11],48%
same,residual activity,[12],121%
same,residual activity,[14],112%
same,residual activity,[15],101%
same,residual activity,[16],112%
COc1cc2c(cc1OC)-c1n[nH]c(Nc3cccc(F)c3)c1C2,residual activity,[1],47%
same,residual activity,[2],65%
same,residual activity,[5],78%
same,residual activity,[11],112%
same,residual activity,[16],65%
same,residual activity,[6],61%
N#C/C(=C\c1ccc(O)c(O)c1)C(=O)NCc1ccccc1,residual activity,[1],72%
same,residual activity,[2],59%
same,residual activity,[5],74%
same,residual activity,[11],70%
same,residual activity,[16],86%
same,residual activity,[6],64%
COc1ccc(COc2ccc(Cc3cnc(N)nc3N)cc2OC)cc1,residual activity,[13],115%
same,residual activity,[16],80%
same,residual activity,[6],71%
O=C1NC(=O)C(c2cn(CCCn3ccnc3)c3ccccc23)=C1Nc1ccccc1,residual activity,[2],59%
same,residual activity,[9],26%
same,residual activity,[10],11%
same,residual activity,[5],65%
same,residual activity,[11],18%
same,residual activity,[12],77%
same,residual activity,[13],54%
same,residual activity,[16],76%
same,residual activity,[6],64%
CCN1/C(=C/C(C)=O)Sc2ccc(OC)cc21,residual activity,[5],25%
same,residual activity,[11],4%
same,residual activity,[14],51%
same,residual activity,[15],11%
CC(C)N(CCC(=O)c1ccc2ccccc2c1)Cc1ccccc1,residual activity,[1],82%
same,residual activity,[2],72%
same,residual activity,[4],80%
same,residual activity,[13],127%
same,residual activity,[16],69%
same,residual activity,[6],64%
Cn1c2ccccc2c2c3c(c4c5ccccc5n(CCC#N)c4c21)CNC3=O,residual activity,[9],11%
same,residual activity,[10],10%
same,residual activity,[17],42%
same,residual activity,[18],33%
same,residual activity,[3],1%
same,residual activity,[4],2%
same,residual activity,[5],18%
same,residual activity,[11],22%
same,residual activity,[12],25%
same,residual activity,[13],40%
same,residual activity,[14],58%
same,residual activity,[6],66%
NCCNc1ncc(C(N)=O)c(Nc2cccc(C(F)(F)F)c2)n1,residual activity,[1],42%
same,residual activity,[2],11%
same,residual activity,[3],64%
same,residual activity,[4],22%
same,residual activity,[5],82%
same,residual activity,[11],38%
same,residual activity,[13],60%
same,residual activity,[16],100%
same,residual activity,[6],73%
O=C(c1cc2cc(O)ccc2[nH]1)c1cc2cc(O)ccc2[nH]1,residual activity,[1],71%
same,residual activity,[2],40%
same,residual activity,[9],72%
same,residual activity,[10],39%
same,residual activity,[17],37%
same,residual activity,[18],7%
same,residual activity,[5],60%
same,residual activity,[11],24%
same,residual activity,[12],80%
same,residual activity,[13],64%
COc1ccc(CNC(=O)Nc2ncc([N+](=O)[O-])s2)cc1,residual activity,[10],81%
same,residual activity,[3],122%
same,residual activity,[4],107%
same,residual activity,[5],116%
same,residual activity,[11],109%
same,residual activity,[12],134%
same,residual activity,[13],135%
same,residual activity,[16],64%
same,residual activity,[6],76%
Nc1nc(Nc2ccc(S(N)(=O)=O)cc2)nn1C(=O)c1c(F)cccc1F,residual activity,[1],101%
same,residual activity,[2],70%
same,residual activity,[9],81%
same,residual activity,[10],32%
same,residual activity,[18],38%
same,residual activity,[3],100%
same,residual activity,[4],107%
same,residual activity,[5],71%
same,residual activity,[11],52%
same,residual activity,[12],99%
same,residual activity,[13],73%
same,residual activity,[14],99%
same,residual activity,[15],102%
CCCCc1c(-c2ccc(O)cc2)[nH]c2nccnc12,residual activity,[9],87%
same,residual activity,[10],85%
same,residual activity,[17],59%
same,residual activity,[18],25%
same,residual activity,[12],140%
same,residual activity,[16],82%
same,residual activity,[6],87%
O=C(c1ccccc1)c1ccc(N2CCOCC2)cc1O,residual activity,[7],93%
same,residual activity,[8],80%
same,residual activity,[1],99%
same,residual activity,[2],74%
same,residual activity,[10],129%
same,residual activity,[17],89%
same,residual activity,[18],96%
same,residual activity,[3],84%
same,residual activity,[4],113%
same,residual activity,[5],76%
same,residual activity,[11],81%
same,residual activity,[16],93%
same,residual activity,[6],75%
Fc1ccc(-c2nc3n(c2-c2ccncc2)CCS3)cc1,residual activity,[17],99%
same,residual activity,[18],51%
same,residual activity,[5],91%
same,residual activity,[11],73%
same,residual activity,[12],128%
same,residual activity,[14],94%
same,residual activity,[15],98%
same,residual activity,[16],91%
same,residual activity,[6],82%
CCOc1nc(NC(=O)Cc2cc(OC)ccc2OC)cc(N)c1C#N,residual activity,[10],82%
same,residual activity,[18],74%
same,residual activity,[3],118%
same,residual activity,[12],142%
Nc1ncnc2c1cnn2-c1ccccc1,residual activity,[1],94%
same,residual activity,[9],85%
same,residual activity,[10],79%
same,residual activity,[18],90%
same,residual activity,[3],97%
same,residual activity,[4],90%
same,residual activity,[11],126%
same,residual activity,[13],94%
same,residual activity,[14],101%
same,residual activity,[15],97%
same,residual activity,[16],100%
same,residual activity,[6],86%
O=c1c(-c2ccc(F)cc2)c(-c2ccncc2)[nH]n1-c1ccc(Cl)cc1,residual activity,[2],74%
same,residual activity,[18],32%
same,residual activity,[11],75%
same,residual activity,[12],128%
same,residual activity,[13],100%
same,residual activity,[16],77%
N#C/C(=C1/Nc2ccccc2S1)c1ccnc(NCCc2cccnc2)n1,residual activity,[10],59%
same,residual activity,[17],75%
same,residual activity,[18],72%
same,residual activity,[4],52%
same,residual activity,[5],15%
same,residual activity,[11],3%
same,residual activity,[12],33%
same,residual activity,[13],3%
same,residual activity,[14],45%
same,residual activity,[15],9%
same,residual activity,[16],83%
same,residual activity,[6],74%
